RGS7-Gao: RGS7-Galphao binding modulators, primary screen, biochemical, multiplexed bead flow cytometry; Guanine nucleotide-binding protein G(o) subunit alpha (Homo sapiens), P09471; actives lie on both sides; binding response (% of control), % at 10 µM; 0.35% of 220,000 active; AID 1439, 2008; in the data active means binding response below about 49% or above about 150%; inconclusive means no clear call, values can overlap the other calls; inactive means in between;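 further: fluorescent Galphao held in activated GDP-AlF4 state binding bead-coupled RGS7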
Target sequence (P09471 whole entry, looked up): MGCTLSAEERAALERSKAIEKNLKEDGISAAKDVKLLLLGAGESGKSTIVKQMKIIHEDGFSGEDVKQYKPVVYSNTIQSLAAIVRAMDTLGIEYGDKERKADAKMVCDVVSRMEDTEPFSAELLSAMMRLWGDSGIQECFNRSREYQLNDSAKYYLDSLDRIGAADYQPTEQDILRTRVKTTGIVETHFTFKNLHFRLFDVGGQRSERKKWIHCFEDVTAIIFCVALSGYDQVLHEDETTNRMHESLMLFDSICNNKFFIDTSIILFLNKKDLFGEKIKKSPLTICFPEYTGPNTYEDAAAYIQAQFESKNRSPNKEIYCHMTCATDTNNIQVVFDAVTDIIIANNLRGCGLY
RGS8-Gao reg: RGS8-Galphao binding modulators, primary screen, biochemical, multiplexed bead flow cytometry | Guanine nucleotide-binding protein G(o) subunit alpha (Homo sapiens), P09471 | response (percent of control binding), % at 10 µM | AID 1423, 2008 | actives lie on both sides | 0.34% of 220,000 active; in the data active means response below about 60% or above about 140%; inactive means in between;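 further: Galphao activated as the GDP aluminium fluoride complex binding bead-coupled RGS8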
RGS16-Gao HTS: modulators of RGS16 binding to Galphao, primary screen, biochemical, human proteins, multiplexed bead flow cytometry; Regulator of G-protein signaling 16 (Homo sapiens) + Guanine nucleotide-binding protein …; bead-based flow cytometry RGS16-Galphao binding, fluorescence; actives lie on both sides; binding response (% of control), % at 10 µM; 0.38% of 220,000 active; call rule not given here;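 further: Galphao activated by GDP with aluminum fluoride before binding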
Target sequence (O15492 whole entry, looked up): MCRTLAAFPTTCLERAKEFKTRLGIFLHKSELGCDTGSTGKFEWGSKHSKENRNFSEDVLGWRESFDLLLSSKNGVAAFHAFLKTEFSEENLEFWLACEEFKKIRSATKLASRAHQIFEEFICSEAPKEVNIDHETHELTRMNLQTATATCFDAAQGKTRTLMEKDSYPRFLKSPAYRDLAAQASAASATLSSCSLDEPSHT
Target sequence (P09471 whole entry, looked up): as the sequence (P09471 whole entry, looked up) above
Avidin fluor: green autofluorescence of compounds with avidin beads – biophysical, 488/530 nm, flow cytometry, artefact control, profiling panel; compound fluorescence 488/530 nm; active compounds read high; fluorescence (KMESF) at 10 µM; 0.38% of 220,000 active; AID 1775, 2009; in the data active means fluorescence above about 47
RGS4-Gao reg: modulators of RGS4 binding to Galphao, primary screen, biochemical, multiplexed bead flow cytometry; 0.33% of 220,000 active; actives lie on both sides; binding response (% of control), % at 10 µM; in the data active means binding response below about 49% or above about 150%; inactive means in between;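 further: fluorescent Galphao activated with aluminum fluoride binding bead-coupled RGS4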
GSH bead fluor: compound fluorescence on glutathione beads, profiling panel, artefact control, biophysical, 488/530 nm, flow cytometry | GSH beads flow cytometry, compound fluorescence 488/530 nm; active compounds read high | fluorescence (KMESF) at 10 µM | 0.25% of 190,000 active; in the data active means fluorescence above about 89;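 further: glutathione beads carrying GST-tagged Bcl family fusion proteins plus one bare bead set; values are compound well signal with DMSO vehicle wells as background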
Numbers without * were called inactive; ? = inconclusive; / = no result shown; [ ] = dose if it differs, or a comment. The list is not random: actives were taken first. Their share in the collection is about 1.2%.

SMILES | RGS7-Gao | RGS8-Gao reg | RGS16-Gao HTS | Avidin fluor | RGS4-Gao reg | GSH bead fluor
CCOC(=O)C1C(=O)CC(C)(O)C(C(=O)OCC)C1c1ccc([N+](=O)[O-])cc1 (stereo not drawn) | ? | 101 | 100 | 5 | 99 | /
CC(C)Nc1c(N)c(=O)oc2ccccc12 | 104 | 100 | 97 | 7 | 99 | 253*
Nc1ccc2nc(-c3ccc(N)c(Cl)c3)[nH]c2c1 | 101 | 102 | 102 | 7 | 101 | 12
Cc1cccc(NC(=S)N2CCC(c3nc4ccccc4o3)CC2)c1C | 42* | 55* | 38 | 2 | 48* | 30
Cc1onc(-c2c(F)cccc2Cl)c1C(=O)OCC(=O)Nc1c(C)n(C)n(-c2ccccc2)c1=O | 98 | 100 | 100 | 6 | 97 | 279*
Cc1ccc(OCC(=O)N2CCc3ccccc32)cc1 | 96 | 80 | 41 | 7 | 94 | 7
O=c1oc2ccccc2cc1-c1nc2c(s1)CCc1ccccc1-2 | 103 | 100 | 105 | 10 | 96 | 12
O=C(NCc1ccco1)/C(=C/c1cccnc1)NC(=O)c1ccco1 | 14* | 12* | 1.6* | -2 | 21* | 24
Cc1cccc(NC(=O)CCN2CCOCC2)c1 | 97 | 101 | 97 | 18 | 101 | 8
Nc1c(S(=O)(=O)c2cccs2)c2nc3ccccc3nc2n1/N=C/c1cccc(O)c1 | 111 | 104 | 113 | 57* | 114 | 5
OCC1(Cc2ccccc2)CCN(C2CCN(c3ccc(F)c(F)c3)CC2)CC1 | 98 | 96 | 100 | 13 | 96 | 12
COc1ccc(NC(=S)N2CCC(c3nc4ccccc4o3)CC2)c(OC)c1 | 95 | 100 | 94 | 13 | 93 | 9
O=C(/C=C/c1ccco1)Nc1ccc2nc3n(c(=O)c2c1)CCCC3 | 102 | 102 | 109 | 4 | 102 | 9
Cc1cccc(C)c1N1CCc2cn[nH]c21 | 102 | 96 | 100 | 48* | 102 | 12
CC(=O)Nc1ccc(C(=O)OCC(=O)NCc2ccc(Cl)cc2)cc1 | 100 | 101 | 109 | 13 | 100 | 9
CC(=O)Nc1ccc(S(=O)(=O)N2CCOCC2)cc1 | 80 | 95 | 88 | 4 | 78 | 140*
O=c1cc(-c2ccccc2)[nH]n1-c1nc2ccccc2[nH]1 | 106 | 96 | 90 | 50* | 94 | 25
Cc1cc(C)n2c(SCCC(C)C)nnc2n1 | 107 | 110 | 119 | 9 | 111 | 255*
CC(=O)Nc1ccc(S(=O)(=O)NCC2CCC(C(=O)NC(C)c3ccc4c(c3)OCCO4)CC2)cc1 (stereo not drawn) | 91 | 100 | 95 | 5 | 97 | 13
O=C(Nc1ccccn1)C(=O)N1CCCCC1 | 94 | 87 | 59 | 5 | 89 | 96*
COc1ccc(N2CCN(Cc3oc(CO)cc(=O)c3O)CC2)cc1 | 86 | 93 | 89 | 8 | 87 | 250*
O=C(NCCO)C(=O)c1c(-c2ccccc2)cc2ccccn12 | ? | 100 | 101 | 12 | 100 | 13
CCOC(=O)C1CCCN(C(=O)c2cc(Nc3ccc(OC)cc3)nc3ccccc23)C1 (stereo not drawn) | 116 | 101 | 106 | 51* | 108 | 16
O=C(COC(=O)Cc1cccc(C(F)(F)F)c1)Nc1ccc2c(c1)OCCO2 | 81 | 93 | 92 | 14 | 87 | 9
CC(C)(CNC(=S)NCCc1ccccc1)CNC(=S)NCCc1ccccc1 | 111 | 103 | 110 | 10 | 88 | 8
SMILES | RGS7-Gao | RGS8-Gao reg | RGS16-Gao HTS | Avidin fluor | RGS4-Gao reg | GSH bead fluor
CCOC(=O)c1sc(-c2ccc(C(F)(F)F)cc2)nc1O | ? | 100 | 95 | 6 | 96 | /
CCCNC(=O)c1nnsc1Sc1ccc(Cl)cc1 | 106 | 104 | 111 | 24 | 105 | 10
Cc1c(C(=O)OCC(=O)N2c3ccccc3CC2C)oc2ccccc12 (stereo not drawn) | 135 | 98 | 104 | 95* | 104 | 11
Cc1nnc(Cl)c2nn(-c3ccccc3F)c(C)c12 | 103 | 101 | 105 | 4 | 102 | 8
COc1c(N2CCN(C(=S)NCc3ccccc3)C(C)C2)c(F)cc2c(=O)c(C(=O)O)cn(C3CC3)c12 (stereo not drawn) | 110 | 103 | 103 | 55* | 105 | 35
Cc1cccc(C)c1OCC(O)CNC(C)C (stereo not drawn) | 100 | 88 | 37 | 2 | 98 | 40
O=C(c1ccc(Cn2cc(Br)cn2)o1)N1N=C(C(F)F)CC1(O)C(F)F (stereo not drawn) | 145 | 111 | 145 | 66* | 150*[activator] | 39
CCc1nnc(SCc2ccc(C(=O)OC)o2)n1N | 100 | 98 | 104 | 7 | 101 | 258*
COc1ccc(CNC(=O)N[C@H](C(=O)O)C(C)C)cc1OC | ? | 101 | 101 | 17 | 96 | /
C=C1SC(=Nc2c(C)cccc2Cl)N(C(=O)c2sc3ccccc3c2Cl)C12CCCCC2 | ? | 109 | 117 | 8 | 116 | /
O=C(CSc1nnc(CNC(=O)c2ccco2)o1)Nc1ccccc1 | 120 | 105 | 112 | 59* | 105 | 12
Cc1cccc(-n2nnnc2SCC(=O)Nc2cccc(S(N)(=O)=O)c2)c1 | ? | 101 | 101 | 1 | 98 | /
CCOC(=O)c1nn(-c2ccccc2)c(=O)cc1SC(C)CC (stereo not drawn) | 144 | 101 | 103 | 100* | 110 | 32
O=C(O)c1ccc2c(=O)[nH]c(CN3CCOCC3)nc2c1 | 140 | 100 | 105 | 62* | 96 | 11
O=C(Nc1cccc([N+](=O)[O-])c1)Nc1cccc([N+](=O)[O-])c1 | 105 | 102 | 100 | 25 | 102 | 12
N#C/C(=C/c1ccc(N2CCCCC2)o1)C(=O)Nc1ccc(Cl)cc1 | 124 | 104 | 135 | 56* | 126 | 52

From PubChem
